Source: PubChem BioAssay
Sampled rows, rich in hits. Any-hit rate of the full collection: about 4%.
TROY signal inh: TROY signaling inhibition | Q293 LMP1-TROYcd NF-kB luciferase reporter, 4 h | inhibition, % at 10 µM | hit rate 0.98% among 360,000;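 active means compounds whose plate-normalised and pattern-corrected inhibition of the luciferase reporter signal at the single screening dose is 50% or more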
HIF-2a inh: HIF-2a inhibition; 786-0 RCC cells HIF-2a reporter, luciferase luminescence, overnight; inhibition, % at 18.8 µM; hit rate 0.72% among 360,000;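 active means inhibition of the luminescence signal of 40% or more relative to plate controls, in a single-dose primary screen at 18.75 µM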
CF NFkB inh: blocks PAF-induced NF-kB reporter in cystic fibrosis cells. inhibition, % at 5 µM. KKLEB NF-kB-GFP reporter, GFP fluorescence overnight. hit rate 0.86% among 360,000;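 active means at least 50% inhibition at 5 µM, scaled per plate between neutral and stimulator controls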;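 further: PAF is a Pseudomonas aeruginosa culture filtrate used as stimulus; plate controls were PAF-stimulated DMSO wells for no effect and unstimulated DMSO wells for full effect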
KKLEB tox: reduces viability of KKLEB cystic fibrosis airway cells | KKLEB CF airway cells viability, ATPlite luminescence, overnight; active compounds read low; cells stimulated with P. aeruginosa culture filtrate | activity change (cytotoxicity), % at 5 µM | hit rate 0.36% among 360,000 | AID 602141;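 active means corrected activity change at or below -50% at 5 µM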
Peg3 prom inh-1: Peg3 promoter activity inhibition; HeLa PEG-Prom luciferase reporter, luminescence, overnight; inhibition, % at 20 µM; hit rate 1.7% among 360,000;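 active means inhibition of at least 50% at 20 µM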
TWEAK Fn14 block: inhibitors of TWEAK-Fn14 interaction signaling; TWEAK-stimulated Fn14 reporter cells, luciferase luminescence, 8 h; hit rate 2% among 360,000; AID 1159606; inhibition, % at 10 µM; in the data active means inhibition above about 50%
Peg3 prom inh-2: Peg3 promoter inhibition confirmation. shares compounds with Peg3 prom inh-1. HeLa PEG-Prom luciferase reporter, luminescence, overnight. inhibition, % at 20 µM. hit rate 84% among 1,300. AID 602417;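 active means at 20 µM dose, 40% or more inhibition averaged across four replicates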
Mdm2 MdmX conf: confirmation of inhibitors of human Mdm2/MdmX interaction, set 2; hit rate 99% among 740; SaOS-2 split-luciferase Mdm2/MdmX complementation, luminescence; AID 504601; shares compounds with HIF-2a inh; inhibition, % at 8 µM;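 active means mean inhibition of the luminescence signal across two replicates at or above 26 percent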
Target sequence (O15151 whole entry, looked up): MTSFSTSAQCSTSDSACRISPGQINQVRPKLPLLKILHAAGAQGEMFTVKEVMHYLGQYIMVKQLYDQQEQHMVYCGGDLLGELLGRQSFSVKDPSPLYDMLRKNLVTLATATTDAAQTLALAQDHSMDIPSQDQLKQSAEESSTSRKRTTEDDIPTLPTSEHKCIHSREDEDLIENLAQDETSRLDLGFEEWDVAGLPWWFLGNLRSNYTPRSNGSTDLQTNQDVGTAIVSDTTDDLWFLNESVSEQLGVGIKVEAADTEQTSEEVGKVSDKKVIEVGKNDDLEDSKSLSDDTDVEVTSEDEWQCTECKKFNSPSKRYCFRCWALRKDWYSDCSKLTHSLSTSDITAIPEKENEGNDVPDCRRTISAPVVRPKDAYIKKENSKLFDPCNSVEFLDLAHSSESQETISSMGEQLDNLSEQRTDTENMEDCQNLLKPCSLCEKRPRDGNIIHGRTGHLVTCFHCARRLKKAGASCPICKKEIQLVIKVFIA
Target sequence (Q00987 whole entry, looked up): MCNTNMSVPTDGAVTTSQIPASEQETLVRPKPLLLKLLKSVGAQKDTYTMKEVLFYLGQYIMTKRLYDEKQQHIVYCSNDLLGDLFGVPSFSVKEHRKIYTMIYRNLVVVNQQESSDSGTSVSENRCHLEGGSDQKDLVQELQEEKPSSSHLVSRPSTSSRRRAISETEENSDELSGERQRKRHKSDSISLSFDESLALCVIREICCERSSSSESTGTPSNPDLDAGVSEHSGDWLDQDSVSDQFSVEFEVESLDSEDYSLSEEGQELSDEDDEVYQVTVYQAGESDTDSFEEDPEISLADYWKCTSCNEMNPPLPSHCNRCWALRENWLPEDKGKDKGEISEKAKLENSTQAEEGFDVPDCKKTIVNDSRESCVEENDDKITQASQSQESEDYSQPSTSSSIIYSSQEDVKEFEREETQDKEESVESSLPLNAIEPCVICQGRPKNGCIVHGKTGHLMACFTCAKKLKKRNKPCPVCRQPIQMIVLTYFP
HIF-2a inh conf: HIF-2a inhibition, single concentration confirmation; shares compounds with HIF-2a inh; AID 651580; 786-0 RCC cells, HIF-2a luciferase reporter luminescence, overnight; inhibition, % at 18.8 µM; hit rate 56% among 1,800;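 active means mean inhibition across four replicates of at least 40 percent at the single tested concentration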
HIF-1a counter: counter-screen for HIF-2a inhibitors: HIF-1a inhibition in MiaPaCa-2 cells | MiaPaCa-2 HIF-1a luciferase reporter, desferoxamine, overnight | shares compounds with HIF-2a inh | hit rate 72% among 1,800 | inhibition, % at 18.8 µM;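 active means mean inhibition of the reporter signal across four replicates at the single tested dose of 50% or more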
* marks the source's active call; other numbers are inactive results; · = no result shown.

SMILES	TROY signal inh	HIF-2a inh	CF NFkB inh	KKLEB tox	Peg3 prom inh-1	TWEAK Fn14 block	Peg3 prom inh-2	HIF-2a inh conf	HIF-1a counter	others
Cc1ccc(NS(=O)(=O)c2cc3c4c(cccc4c2)C(=O)NC3=O)cc1C	25.4	54.2*	1.1	-1.9	57.2*	-2.8	60.2*	29.1	102.0*
O=C(O)c1ccc(N/N=C/c2ccc(OC(=O)c3cccc(Cl)c3)cc2)cc1	53.2*	71.9*	-1.4	-4.2	68.7*	-1.2	64.0*	83.2*	83.4*
CCCCNc1c(-c2ccc(OC)c(SC(C)CC)c2)nc2ccc(Cl)cn12 (configuration not stated)	-13.8	-36.5	-3.8	-0.6	5.7	-3.9	·	·	·
COc1ccc2oc(=N)c(C(=O)Nc3ccccc3Cl)cc2c1	-31.7	-294.9	-19.2	4.9	-308.6	-42.4	·	·	·
CCCN1C=CC(=C2C(=O)c3ccccc3C2=O)C=C1	72.8*	89.8*	-4.0	-61.0*	105.0*	70.7*	94.1*	·	·	Mdm2 MdmX conf=99.5*
Cc1ccc(C(=O)Nc2nc3ccc(S(C)(=O)=O)cc3s2)s1	-25.2	-156.2	33.3	-14.5	-225.9	6.4	·	·	·
COc1cc(C2C(C#N)=C(N)N(c3cccnc3)C3=C2C(=O)CCC3)ccc1O (configuration not stated)	14.8	-13.3	19.3	-3.2	-3.2	21.1	·	·	·
CC(=O)Nc1cccc(C(=O)/C=C/c2ccc(N(C)C)cc2)c1	-63.9	-217.4	2.6	-18.2	-250.7	-12.8	·	·	·
CN(C(=O)OC(C)(C)C)c1ccc(-c2nc3ccccc3s2)cc1	89.0*	87.9*	28.5	-80.9*	90.4*	103.5*	92.5*	95.3*	99.4*
CCCOc1ccc(/C=N/Nc2cccc([N+](=O)[O-])c2)c(O)c1	-58.4	-265.2	-3.1	-7.9	-283.4	-9.5	·	·	·
Cc1cc(N=O)c(C)cc1O	7.1	-27.2	8.3	21.9	6.1	33.9	·	·	·
COC(=O)c1c(-c2ccccc2)csc1NC(=O)C1CC=CCC1C(=O)O (configuration not stated)	-0.5	-19.5	-1.0	2.9	-10.4	0.2	·	·	·
Cc1ccc(S(N)(=O)=O)c(C)c1N1CCCC1=O	-7.7	4.8	20.0	-4.2	-17.8	-8.8	·	·	·
COc1ccc(C(=O)CN2C(=O)c3ccccc3S2(=O)=O)cc1	85.5*	88.2*	8.1	-5.0	98.0*	101.5*	83.8*	92.3*	92.1*
CC1=C(C(=O)OCc2ccc3c(c2)OCO3)C(c2ccc(Cl)cc2)NC(=O)N1 (configuration not stated)	70.2*	33.1	92.8*	-36.6	53.2*	94.2*	28.9	·	·	Mdm2 MdmX conf=95.5*
COc1ccccc1-c1nn(-c2ccccc2)cc1C(=O)NCC(c1ccco1)N1CCCC1 (configuration not stated)	-2.2	-6.8	-14.9	-8.0	-1.3	-13.4	·	·	·
CCCn1c(C)cc(C(=O)CN2C(=O)c3ccccc3S2(=O)=O)c1C	22.5	91.3*	-0.6	6.3	89.4*	8.2	86.8*	95.3*	94.5*
C/C(=N\OCc1cccc(C(=O)O)c1)c1ccc(Cl)cc1	-72.7	73.4*	-14.0	4.3	55.3*	-4.4	35.9	79.0*	-104.2
CC1=CCC2([N+](=O)[O-])CN(CC(=O)O)CC1([N+](=O)[O-])C2 (configuration not stated)	-5.8	13.9	-4.8	8.4	3.3	-16.1	·	·	·
C[C@@H](C(=O)Nc1ccc2c(c1)OCCO2)n1c(=O)[nH]c2ccccc2c1=O	83.7*	41.5*	5.6	-13.9	50.0*	94.3*	51.2*	45.2*	77.8*
CCCCCOc1cccc(C2C(C(=O)c3cccs3)=C(O)C(=O)N2CCN2CCOCC2)c1 (configuration not stated)	-21.6	16.6	9.9	-2.9	-5.8	10.7	·	·	·
Cc1csc(NC(=O)c2cn3ccccc3n2)n1	61.5*	53.1*	-28.0	2.6	69.2*	90.7*	65.2*	77.4*	50.8*
CCCCN(CC)C(=O)CSc1nc2n[nH]c(C)c2c(=N)n1-c1cccc(C)c1	7.9	42.7*	-5.9	-3.6	53.5*	2.0	43.4*	10.4	61.4*
COc1cccc(NC(=O)c2ccc(NC(=O)C3CC(=O)OC34CCCCC4)cc2)c1 (configuration not stated)	-5.5	10.4	1.5	-16.5	6.9	15.9	·	·	·
Cc1ccc(S(=O)(=O)NC(CC(C)C)C(=O)NCC(c2ccco2)N2CCCCC2)cc1 (configuration not stated)	88.3*	80.0*	-22.5	13.1	74.7*	104.0*	85.1*	87.8*	93.1*
SMILES	TROY signal inh	HIF-2a inh	CF NFkB inh	KKLEB tox	Peg3 prom inh-1	TWEAK Fn14 block	Peg3 prom inh-2	HIF-2a inh conf	HIF-1a counter	others
Cc1cc(/C=C2\SC(=S)NC2=O)c(C)n1-c1cccc(O)c1	-39.0	-294.1	-23.5	4.6	-268.2	-12.8	·	·	·
CN(C)S(=O)(=O)c1cccc(NC(=O)CSc2cccc3cccnc23)c1	-29.1	65.9*	-10.7	1.6	101.7*	-17.6	92.9*	74.9*	-15.4
CCCCC(=O)NC(c1ccccc1OC)c1ccc2cccnc2c1O (configuration not stated)	-9.8	12.6	-17.2	-6.7	62.5*	-2.6	68.6*	·	·	Mdm2 MdmX conf=87.0*
O=C(NCc1ccccc1)C(c1ccccc1)N(C(=O)c1csnn1)c1ccccc1 (configuration not stated)	2.3	17.6	19.2	-6.3	31.2	16.1	·	·	·
O=C(O)c1ccc(N/N=C/c2ccc3nccnc3c2)cc1	53.7*	91.1*	21.3	-15.3	99.0*	101.5*	95.5*	95.5*	83.1*
Cc1cccc(C)c1NS(=O)(=O)c1ccc(NC(=O)c2ccc(Cl)c([N+](=O)[O-])c2)cc1	68.3*	90.5*	-0.9	-2.7	106.2*	86.7*	98.5*	25.5	107.7*	Mdm2 MdmX conf=102.5*
Cc1cnc(NC(=O)c2ccc3c(c2)OCCO3)s1	85.4*	77.3*	10.8	-58.0*	87.1*	103.4*	80.7*	90.2*	80.1*
N#Cc1ccc(C(=O)Nc2cc(-c3ccccc3)nn2-c2ccccc2)cc1	-19.3	-38.0	-7.1	15.6	-2.6	-40.9	·	·	·
CC(c1ccccc1)N1C(=O)c2ccc(C(=O)Nc3ccccc3C(=O)O)cc2C1=O (configuration not stated)	28.2	-45.8	14.9	-27.9	10.5	44.8	·	·	·
O=C(N=Nc1c(O)[nH]c2ccccc12)Nc1ccccc1	-39.4	-267.1	10.8	-9.3	-341.5	-18.5	·	·	·
Cc1ccc(S(=O)(=O)N(CC(=O)Nc2ccc(F)cc2)C(=O)N2CCN(C)CC2)cc1	-4.6	9.1	-13.0	3.9	8.2	5.7	·	·	·
